ULK1 inh: inhibitors of human ULK1 kinase | AlphaScreen Atg13 phosphorylation by ULK1, luminescence | inhibition, % at 5.96 µM | 30,000 tested, 1.9% active | AID 1259251; in the data active = inhibition above about 43%;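 also: 0% = median of compound wells and 100% = no enzyme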
ASK1 primary: inhibitors of human ASK1 kinase; inhibition, % at 7.44 µM; AID 1159602; 22,000 tested, 0.99% active; AlphaScreen MKK6 phosphorylation by ASK1, luminescence; Q99683; in the data active = inhibition above about 35%;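 also: 0% = median of compound wells and 100% = no enzyme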
TruHits interf: counter-screen for ASK1 inhibitors: AlphaScreen optical interference; AlphaScreen TruHits beads, signal interference counterscreen; AID 1159604; shares compounds with ASK1 primary; 220 tested, 20% active; IC50, µM;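 active = IC50 of 10 µM or lower in the counterscreen; inactive = IC50 above 10 µM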;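 also: loss of AlphaScreen light from TruHits beads alone with no ASK1 enzyme present; potency of signal reduction so a low IC50 flags an assay artifact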
Numbers without * were called inactive; i = inactive; . = no result given; ! = repeats disagree. The list is not random: actives were taken first. Their share in the collection is about 2.4%.

SMILES | ULK1 inh | ASK1 primary | TruHits interf
COc1cc2nc(-c3ccc(C(=O)N4CCN(C)CC4)cc3)nc(N)c2cc1OC | 3 | 6 | .
OCCNc1nc(Nc2cccnc2)nc2nc[nH]c12 | 21 | 10 | .
Cc1cc(Nc2ccc3c(c2)OCO3)nc(N2CCN(Cc3ccc4c(c3)OCO4)CC2)n1 | 1 | 37* | i
OC[C@H]1OC(O)[C@H](O)[C@@H](O)[C@H]1O (stereo partly specified) | 10 | . | .
N#Cc1cc(-c2ccnc(Nc3ccc(N4CCOCC4)cc3)n2)cc(N2CCN(C3CC3)CC2)c1 | 8 | -6 | .
c1cc(-n2cnc3c(Nc4ccc5c(c4)OCO5)nc(N4CCN(Cc5ccc6c(c5)OCO6)CC4)nc32)cs1 | 12 | 36* | >20
Cc1ccc(-c2ncn(-c3ccc(Nc4nccc(-c5cncc6ccccc56)n4)cc3)n2)cn1 | 4 | 38* | >19
O=C(Nc1ccccc1)c1ccnc(N2CCN(Cc3ccc4c(c3)OCO4)CC2)c1 | 12 | 19 | .
CC(Nc1ncc(-c2ccccc2)cn1)c1ccccc1 (stereo unspecified) | 6 | . | .
c1ccc(CN2CCC(Nc3nc(Nc4ccc(N5CCOCC5)cc4)nc4c3ncn4-c3ccsc3)CC2)cc1 | 11 | 43* | 9.3*
COc1ccc(-c2ncn(-c3ccc(Nc4nccc(-c5cc(C#N)cc(N6CCNCC6)c5)n4)cc3)n2)cn1 | -387 | 45* | >19
Cc1ncn(-c2ccc(Nc3ncc4ccnc(-c5cnn(C)c5)c4n3)cc2)n1 | 10 | 0 | .
COc1cc(Nc2nc(NC3CCN(Cc4ccccc4)CC3)c3[nH]cnc3n2)cc(OC)c1OC | 6 | 18 | .
CN1CCN(c2ccc(-c3nc4ccc(C(=O)Nc5ccc(Oc6ccccc6)cc5)cc4s3)cc2)CC1 | 31 | 13 | .
COc1cc(Nc2cc(C)nc(Nc3ccc(-n4ccnc4)cc3)n2)cc(OC)c1OC | -12 | 8 | .
COc1cc2nc(Nc3nc4ccccc4n3C)nc(Nc3ccc(NC(C)=O)cc3)c2cc1OC | -52 | 72* | 9.7*
Nc1cccc(-c2ncc(C(=O)NCc3cccc(C(F)(F)F)c3)s2)c1 | -26 | -7 | .
Nc1cccc(-c2ccc(C(=O)NC3CC3)s2)c1 | 3 | 0 | .
O=C(O)C1CCCN(Cc2ccncc2)C1 (stereo unspecified) | 6 | . | .
Cc1cnc(Nc2cnccn2)nc1NC1CCN(Cc2ccccc2)CC1 | 1 | 8 | .
COc1cc2ccccc2cc1C(=O)Nc1nc2c(s1)CN(Cc1ccccc1)CC2 | -11 | . | .
COc1cc2nc(Nc3ccc(N4CCOCC4)cc3)nc(Nc3cc(OC)c(OC)c(OC)c3)c2cc1OC | -4 | 53* | 7.7*
COc1ccc(-c2cncc(-c3cc(N4CCOCC4)nc(-c4ccccc4)n3)c2)cc1 | -1 | . | .
c1cc(-n2cnc3c(Nc4ccc(N5CCOCC5)cc4)nc(NCc4ccc5c(c4)OCO5)nc32)cs1 | 10 | 41* | >20
c1nc(Nc2ccc(N3CCOCC3)cc2)c2[nH]c(N3CCN(Cc4ccc5c(c4)OCO5)CC3)nc2n1 | 42 | 43* | >14
SMILES | ULK1 inh | ASK1 primary | TruHits interf
c1ccc(Nc2ccnc(N3CCc4ccccc4C3)n2)cc1 | -14 | 1 | .
COc1cc(Nc2nc(NCCc3ccc(O)cc3)c3ncn(C4CCCCC4)c3n2)cc(OC)c1OC | -1 | 2 | .
COc1cc2nc(Nc3ccccc3)nc(Nc3ccc(N4CCOCC4)cc3)c2cc1OC | -12 | 48* | 9.5*
COc1ccc(CCNC(=O)Cc2cn(-c3ccc(Nc4ccc5ncccc5c4)nn3)c3ccccc23)cc1 | -8 | 9 | .
Nc1nc(Nc2ccc(N3CCOCC3)cc2)cc(Nc2ccc3c(c2)OCO3)n1 | 16 | 37* | >17
CC(=O)O[C@H]1CC2(C)[C@@H](C[C@@H](O)[C@H]3[C@@]4(C)CC[C@@H](O)[C@@H](C)[C@@H]4CC[C@@]32C)/C1=C(/CCC=C(C)C)C(=O)O (stereo partly specified) | -2 | . | .
NC(=O)c1ccc(-c2nc(NCc3cccc(C(F)(F)F)c3)c3ncn(-c4ccccc4)c3n2)cc1 | -13 | 39* | >18
c1cc(Nc2ccc3c(c2)OCO3)nc(Nc2ccc(N3CCOCC3)cc2)n1 | -4 | 48* | >20
c1ccc(Nc2nc(Nc3ccc(N4CCOCC4)cc3)c3[nH]cnc3n2)nc1 | 7 | 8 | .
CC1OC(O[C@H]2/C=C/C=C/C=C/C=C/C=C/C=C/C=C/[C@H](C)[C@@H](O)[C@@H](C)[C@H](C)OC(=O)CC(O)CC(O)CCC(O)C(O)CC(O)C[C@]3(O)C[C@H](O)C(C(=O)O)C(C2)O3)C(O)[C@H](N)C1O (stereo partly specified) | 12 | . | .
c1cc(-c2ccc3[nH]ncc3c2)nc(Nc2ccc(N3CCOCC3)cc2)n1 | 65* | 38* | >19
FC(F)(F)c1ccc(Cn2cnc3c(NCc4ccccc4)nc(Nc4ccccc4)nc32)cc1 | -4 | 46* | >20
NC(=O)c1cnc(Nc2ccnc(Nc3ccc(N4CCOCC4)cc3)c2)s1 | 28 | -2 | .
COc1cccc(C(=O)Nc2ccc(-n3c(C)nc4ncccc4c3=O)cc2)c1OC | 21 | . | .
CC(C)N(CCNc1nc(-c2ccc(C(=O)N3CCN(C)CC3)cc2)nc2c1ncn2C1CCCCC1)C(C)C | -2 | 8 | .
Cn1cc(-c2ccc3cnc(Nc4ccc(-n5cnc(N6CCOCC6)n5)cc4)nc3c2C(F)(F)F)cn1 | 33 | -74 | .
CCC(=O)/C=C/n1c(=O)oc2ccccc21 | 8 | . | .
Cc1ccc(-c2ncn(-c3ccc(Nc4nccc(-c5cc(F)cc(N(C)C)c5)n4)cc3)n2)cn1 | -25 | -15 | .
Nc1ccc(O)c(N)c1 | 40 | . | .
c1cnc2ccc(Nc3nc4ncnc(Nc5ccc6c(c5)OCO6)c4[nH]3)cc2c1 | 7 | 25 | .
